# Compound activity: PubChem BioAssay, National Center for Advancing Translational Sciences (NCATS)
# This is a sample that favours compounds with a hit; in the whole collection about 0.85% have one here.
# B2AR arrestin = qHTS assay of beta-arrestin-biased ligands of beta2-adrenergic receptor; beta-arrestin recruitment to beta2AR, cell-based reporter; Potency, µM (top dose mostly 46.1 µM), usual class: activators; 330,000 compounds, 0.02% hits; note: nearly all actives have a fitted effect of over 65% in size
# Target sequence (P07550 whole entry, looked up): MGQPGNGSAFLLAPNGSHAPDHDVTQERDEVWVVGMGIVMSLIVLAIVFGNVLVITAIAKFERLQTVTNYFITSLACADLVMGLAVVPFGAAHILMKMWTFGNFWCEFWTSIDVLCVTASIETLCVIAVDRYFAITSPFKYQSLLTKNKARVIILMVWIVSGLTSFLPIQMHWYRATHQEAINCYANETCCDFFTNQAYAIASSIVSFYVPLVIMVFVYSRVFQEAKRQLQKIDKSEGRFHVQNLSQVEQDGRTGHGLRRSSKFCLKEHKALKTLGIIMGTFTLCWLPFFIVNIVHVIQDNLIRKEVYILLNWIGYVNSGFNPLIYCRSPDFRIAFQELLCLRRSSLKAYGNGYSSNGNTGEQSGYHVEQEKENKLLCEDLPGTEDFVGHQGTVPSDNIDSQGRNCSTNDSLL
# GAA inhib = qHTS Assay for Inhibitors of Human alpha-Glucosidase as a Potential Chaperone Treatment of Pompe Disease; 200,000 compounds, 0.005% hits; purified human GAA, 4-MU-alpha-glucoside fluorescence; Potency, µM (titrated, usually from 76.9 µM), actives largely listed as inhibitors; Lysosomal alpha-glucosidase (Homo sapiens), P10253
#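 Activity normalized between no-enzyme (basal) and enzyme-only wells. Conditions: 4 nM human enzyme, 400 uM fluorogenic substrate, citrate/phosphate pH 5.0 with Tween-20, 20 min room temperature, compounds up to 77 uM.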
# FBPA coupling cs = qHTS Assay for Inhibitors of Fructose-1,6-bisphosphate Aldolase from Giardia Lamblia: Coupling assay counterscreen; activity change, negative = inhibition, % at 58.2 µM, hits read low; coupling enzyme system counterscreen, AmpLite Red fluorescence; 290,000 compounds, 0.67% hits; in the data active = activity change below about -30%
#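 Compounds tested against the coupling enzymes alone at 57.5 uM final; readout was AmpLite Red fluorescence (525/598 nm) after 20 min at RT.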
# GAA spleen mod = qHTS Assay for Inhibitors and Activators of Human alpha-Glucosidase From Spleen Homogenate. Lysosomal alpha-glucosidase (Homo sapiens), P10253. human spleen homogenate, 4-MU-alpha-glucoside fluorescence. Potency, µM (series often up to 79.9 µM), actives largely listed as inhibitors. 240,000 compounds, 0.006% hits. AID 2112, 2009
#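 Compounds were titrated against alpha-glucosidase in spleen homogenate at pH 5.0, with 1 mM 4-methylumbelliferyl substrate for 40 min at 37 C. Reactions were quenched with pH 10 NaOH/glycine and fluorescence measured.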
# GAA glycogen = qHTS Assay for Inhibitors and Activators of Human alpha-Glucosidase Cleavage of Glycogen | Lysosomal alpha-glucosidase (Homo sapiens), P10253 | recombinant GAA, glycogen substrate, Amplex Red glucose oxidase fluorescence | Potency, µM (titrated, usually from 76.4 µM), actives largely listed as inhibitors | 300,000 compounds, 0.38% hits | AID 2100, 2009;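 note: the screen sought inhibitors and activators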
#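 Recombinant human enzyme (4 nM); glycogen substrate; 37 C, 40 min, pH 5.0. Readout: coupled glucose oxidase/Amplex Red fluorescence.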
# Hits are given with their value; n = inactive; u = inconclusive; x = not tested or not shown; ! = a repeat was not active; [ ] = remark or other dose. Unless noted, calls come from the whole dose curve; as a rule, active = well fitted curve in the direction sought with a large enough effect; inconclusive = small, poorly fitted or top-dose-only effect, or another doubt; inactive = no such curve, though single readings can be large; an effect the other way counts as inactive or inconclusive.
SMILES,B2AR arrestin,GAA inhib,FBPA coupling cs,GAA spleen mod,GAA glycogen
Cc1ccc2c(CN3CCCc4ccccc43)cc(=O)oc2c1C,n,n,-52.6,n,u
CC1(C)Cc2c(c(-c3ccco3)[nH]c(=O)c2C#N)CS1,n,n,-43,n,n
O=C(O)c1c(C(=O)O)c2ccccc2[nH]c1=O,x,x,-32.8,n,x
CCC(C=C[C@@H]1OC(=O)C=C[C@H]1C)=C[C@H](C)CC=CC(C)=C[C@@H](C)C(=O)[C@@H](C)[C@H](O)[C@@H](C)CC(C)=CC(=O)O,x,x,-59.1,n[3.15 µM],x
CNC(=O)CSc1cn(CC(=O)N2CCCCCC2)c2ccccc12,x,x,x,x,50.1µM
COC(=O)C1OC(=O)C2OC23[C@]2(C)C(O)CC4C(C)(C)C(OC(C)=O)CC(OC(C)=O)[C@@]4(C)C2CC[C@@]13C (some centres not stated),x,x,n,n,x
CCOc1ccc2c(c1)c(=O)c(C(=O)c1ccc(CC)cc1)cn2CC(=O)Nc1cccc(Cl)c1,x,x,x,x,n
O=C(CCCCn1c(=O)c2ccccc2n(Cc2cccc(F)c2)c1=O)NCCc1ccccc1,x,x,x,x,n
O=C1c2ccccc2C(=O)c2c1ccc1c(=O)n(C3CCCCC3)[nH]c21,n,n,n,n,n
CCCCC/C=C\C/C=C\CCCCCCCCCC(=O)NCCCC(=O)O,x,x,n,n,x
O=C(O)c1ccccc1-c1nc2ccccc2[nH]1,n,n,n,n,n
CCOc1ccc(C2C(C#N)=C(N)SC(N)=C2C#N)cc1OC,n,n,-39,n,n
OC[C@@H](O)[C@@H](O)CCc1ccccc1,x,x,n,n,x
COC(=O)CCCC1=CC2=CC(=O)C(C)(OC(=O)c3cccs3)C(=O)C2=CN1C1CCCC1 (configuration not stated),n,x,-43,n[17.4 µM],n
O=c1nc2s/c(=C\c3ccc(-c4ccccc4[N+](=O)[O-])o3)c(=O)n2nc1-c1ccccc1,n,n,-49.7,n,n
NC(=O)N1c2ccccc2CC(=O)c2ccccc21,n,n,-32!,n,n
O=C1C(Cl)=C(N2CCN(c3ccccc3[N+](=O)[O-])CC2)C(=O)c2ccccc21,n,n,-41,n,n
NC(=O)N1c2ccccc2C=Cc2ccccc21,n,n[15.4 µM],n,n,n
CCCCC1=CC2=CC(=O)C(C)(OC(=O)CC)C(=O)C2=CN1C1CCCC1 (configuration not stated),n,x,-33!,n[17.4 µM],n
COC(=O)N1C2=C(c3ccccc3[C@@H]1CC(=O)Nc1ccc3cc4ccccc4cc3c1)[C@@H]1C(=O)N(c3ccccc3)C(=O)[C@@H]1[C@H](C)C2,x,x,n,n[17.4 µM],x
N#Cc1cc(-c2ccccc2)nn1-c1ccccc1,n,n,-41.0,n,n
Oc1ccc2ccccc2c1/C=N/Nc1ccccc1,n,n,n,n,n
COc1cc2cc3c4c(cc(OC)c(OC)c4c2cc1OC)CCN3C,x,x,-45,n,x
CC(C)(C)c1ccc(C2Sc3ccccc3NC3=C2C(=O)c2ccccc23)cc1 (configuration not stated),x,x,x,x,n
COC(=O)C1(Cc2cc(-c3ccc([N+](=O)[O-])cc3)no2)CCN(C(=O)OC(C)(C)C)CC1,n,x,x,x,x
CCOc1ccccc1C1C(C#N)=C(N)Oc2n[nH]c(CC)c21 (configuration not stated),n,n,n,n,n
O=C(CCSc1ccc(Cl)cc1)N1CCN(c2ccc(O)cc2)CC1,n,x,n,n,18µM
O=C(O)CCc1c(C(=O)O)[nH]c2cc(Cl)cc(Cl)c12,x,x,n,n,x
c1ccc(C(c2nnnn2C2CCCCC2)N2CCc3ccccc3C2)nc1 (configuration not stated),n,u,-32,n,n
